Laboratory results reported in PubChem BioAssay AID1159580 (chemical genetic matrix, 2015).
About 2,000 (36%) of roughly 5,500 compounds were called active. Another 18% or so got no clear call; they are omitted. No stated cut-off is given here; in the data, active means normalized growth mostly below about 0.91 (no sharp cut-off); inconclusive means no clear call, values can overlap the other calls; inactive means mostly above about 0.92. This is one part of the list.

Test: chemical genetic growth profiling, strain panel (AID 1159580);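 further: tested at 20 µM; growth read once vehicle control cultures reached saturation at 30 °C; 1 = growth at the plate median or of vehicle wells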
Conditions: S. cerevisiae deletion strains, growth OD

Measured: normalized growth

CCOc1ccc(C(=O)c2ccc(O)c(O)c2O)cc1
active: locus YKL160W, strain elf1, stronger effect = lower value 0.9 | locus YLR058C, strain SHM2, stronger effect = lower value 0.631 | locus YLR221C, strain rsa3, stronger effect = lower value 0.887 | locus YLR262C, strain YPT6 (second series), stronger effect = lower value 0.803 | locus YLR268W, strain sec22, stronger effect = lower value 0.84 | locus YLR330W, strain CHS5, stronger effect = lower value 0.884 | locus YLR342W, strain FKS1, stronger effect = lower value 0.891 | locus YLR357W, strain rsc2, stronger effect = lower value 0.691 | locus YLR371W, strain rom2, stronger effect = lower value 0.776 | locus YLR418C, strain cdc73, stronger effect = lower value 0.715 | locus YML016C, strain PPZ1, stronger effect = lower value 0.83 | locus YMR058W, strain fet3, stronger effect = lower value 0.384 | locus YMR205C, strain PFK2, stronger effect = lower value 0.825 | locus YMR223W, strain ubp8, stronger effect = lower value 0.874 | locus YMR231W, strain pep5, stronger effect = lower value 0.9 | locus YMR263W, strain SAP30, stronger effect = lower value 0.884 | locus YNL153C, strain GIM3, stronger effect = lower value 0.853 | locus YNL209W, strain ssb2, stronger effect = lower value 0.76 | locus YNL233W, strain BNI4, stronger effect = lower value 0.866 | locus YNL271C, strain bni1, stronger effect = lower value 0.911 | locus YNL322C, strain KRE1, stronger effect = lower value 0.821 | locus YNR052C, strain pop2, stronger effect = lower value 0.792 | locus YOL147C, strain pex11, stronger effect = lower value 0.84 | locus YOR001W, strain rrp6, stronger effect = lower value 0.867 | locus YOR061W, strain CKA2, stronger effect = lower value 0.852 | locus YOR069W, strain VPS5, stronger effect = lower value 0.88 | locus YOR083W, strain WHI5, stronger effect = lower value 0.887 | locus YOR106W, strain vam3, stronger effect = lower value 0.711 | locus YOR144C, strain elg1, stronger effect = lower value 0.867 | locus YOR265W, strain rbl2, stronger effect = lower value 0.913 | locus YOR290C, strain snf2, stronger effect = lower value 0.67 | locus YPL051W, strain arl3, stronger effect = lower value 0.807 | locus YPL078C, strain atp4, stronger effect = lower value 0.885 | locus YPL106C, strain sse1, stronger effect = lower value 0.839 | locus YPR163C, strain tif3, stronger effect = lower value 0.901 | locus YPR167C, strain met16, stronger effect = lower value 0.897 | strain wtn01, stronger effect = lower value 0.864
inactive: locus YJR075W, strain HOC1, stronger effect = lower value 0.928 | locus YKL009W, strain mrt4, stronger effect = lower value 0.983 | locus YKL068W, stronger effect = lower value 0.97 | locus YKL085W, strain MDH1 (second series), stronger effect = lower value 0.967 | locus YKL085W, strain MDH1, stronger effect = lower value 0.967 | locus YKR001C, strain vps1, stronger effect = lower value 0.916 | locus YKR026C, strain gcn3, stronger effect = lower value 0.941 | locus YKR091W, strain srl3, stronger effect = lower value 0.965 | locus YLL001W, strain dnm1, stronger effect = lower value 0.932 | locus YLL026W, stronger effect = lower value 0.952 | locus YLL041C, strain sdh2, stronger effect = lower value 0.937 | locus YLR027C, strain aat2, stronger effect = lower value 0.947 | locus YLR039C, strain RIC1, stronger effect = lower value 0.777 | locus YLR102C, strain apc9, stronger effect = lower value 0.995 | locus YLR113W, strain HOG1, stronger effect = lower value 0.903 | locus YLR258W, strain gsy2, stronger effect = lower value 0.934 | locus YLR262C, strain YPT6, stronger effect = lower value 0.896 | locus YLR320W, strain mms22, stronger effect = lower value 0.88 | locus YLR370C, strain arc18, stronger effect = lower value 0.95 | locus YLR384C, strain iki3, stronger effect = lower value 0.936 | locus YML032C, strain rad52, stronger effect = lower value 0.994 | locus YML120C, strain ndi1, stronger effect = lower value 0.928 | locus YML124C, strain tub3, stronger effect = lower value 0.967 | locus YMR078C, strain ctf18, stronger effect = lower value 0.965 | locus YMR125W, strain sto1, stronger effect = lower value 0.958 | locus YMR129W, stronger effect = lower value 0.963 | locus YMR307W, strain GAS1, stronger effect = lower value 0.787 | locus YNL067W, strain RPL9B, stronger effect = lower value 0.869 | locus YNL071W, strain lat1, stronger effect = lower value 0.963 | locus YNL183C, strain NPR1, stronger effect = lower value 0.852 | locus YNL248C, strain rpa49, stronger effect = lower value 0.98 | locus YNL250W, strain rad50, stronger effect = lower value 0.981 | locus YNL298W, strain CLA4, stronger effect = lower value 0.941 | locus YNL307C, strain MCK1, stronger effect = lower value 0.951 | locus YNL322C, strain KRE1 (second series), stronger effect = lower value 0.943 | locus YNR049C, strain mso1, stronger effect = lower value 0.954 | locus YOL006C, strain TOP1, stronger effect = lower value 0.656 | locus YOL012C, strain htz1 0.425 | locus YOR070C, strain gyp1, stronger effect = lower value 0.941 | locus YOR080W, strain dia2, stronger effect = lower value 0.954 | locus YOR136W, strain idh2, stronger effect = lower value 0.962 | locus YOR184W, strain ser1, stronger effect = lower value 0.882 | locus YOR231W, strain MKK1, stronger effect = lower value 0.931 | locus YOR270C, strain vph1, stronger effect = lower value 0.81 | locus YOR316C, strain cot1, stronger effect = lower value 0.983 | locus YPL055C, strain LGE1, stronger effect = lower value 0.841 | locus YPL240C, strain hsp82, stronger effect = lower value 0.949 | locus YPL241C, strain CIN2, stronger effect = lower value 0.969 | locus YPL256C, strain CLN2, stronger effect = lower value 0.984 | locus YPR119W, strain clb2, stronger effect = lower value 0.991 | locus YPR141C, strain kar3, stronger effect = lower value 0.964
